The text below walks through data of PubChem BioAssay (NCATS).

In assay [1] the test system is HaCat. Nature of the assay: Cytotoxic Profiling of Annotated Libraries Using Quantitative High-Throughput Screening (AID 1296008). For max response: % is set by controls: 0 for no effect and ±100 for the full control effect. Note: potency is the fitted concentration of half-maximal effect. The conditions noted are these: Five cell lines viability, CellTiter-Glo ATP luminescence, 48-72 h; max response: hits give low values. Summed up:
(§1)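 Cells exposed to compounds for 48 or 72 hr at 37 degrees Celsius. Viability read as ATP-coupled luminescence with CellTiter-Glo after 10 min at room temperature.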
On the technique in general: ATP-based viability assays read luminescence as a measure of living cells.

A further assay has as its system KB-3-1. The assay is described as above. The note with it: Five cell lines viability, CellTiter-Glo ATP luminescence, 48-72 h; max response: hits give low values. Summed up: as §1
The test system of assay [2] is HACAT. In words: qHTS assay to identify novel small-molecules to repurpose for Merkel cell carcinoma treatment (AID 1296009). The note with it: MCC and control cell lines, CellTiter-Glo viability, 72 h; at 44.8 µM (top of the series) unless noted. Summed up: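 Cells were incubated with compound for 72 hr at 37 degree celsius before CellTiter-Glo addition. Luminescence was normalized with no-cell wells as full cytotoxicity and DMSO as baseline.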
(In general: Quantitative high-throughput screening tests each substance at several concentrations.)

The subject of a further assay is HEK293. Nature of the assay: Cytotoxic Profiling of Annotated Libraries Using Quantitative High-Throughput Screening (AID 1296008). For max response: % is set by controls: 0 for no effect and ±100 for the full control effect. Note: potency is the fitted concentration of half-maximal effect. The note with it: Five cell lines viability, CellTiter-Glo ATP luminescence, 48-72 h; max response: hits give low values. Summed up:
as §1

For another assay, the system named is NIH3T3. The assay is described as above. The conditions noted are these: Five cell lines viability, CellTiter-Glo ATP luminescence, 48-72 h; max response: hits give low values. Summed up: as §1

Records with an inconclusive call do not appear. Values without a mark were called inactive. Activity calls are given as the source filed them. Calls come from the whole dose curve; as a rule, active = well fitted inhibition curve with a large enough effect; inconclusive = small, poorly fitted or top-dose-only effect; inactive = flat fitted curve, though single readings scatter.
Note: nearly all actives have a fitted effect of over 60% in size.

Consider `CC(C)(C)c1nc2c3cc[nH]c(=O)c3c3cc(F)ccc3c2[nH]1`, for which, in the assay with HaCat [1], the Potency is 6.62 µM (active). The max response in the assay on KB-3-1 was -11.6%.

Consider `CN1[C@H]2CC(OC(=O)[C@@H](CO)c3ccccc3)C[C@H]1[C@H]1O[C@H]12` (stereo partly specified), for which, in the assay on HACAT [2], the outcome was “inactive [at 17.4 µM]”. For the molecule `Cc1ccc(-n2[nH]c(C)c(N=Nc3cccc(-c4cccc(C(=O)O)c4)c3O)c2=O)cc1C`, the Potency in the assay with HaCat [1] is 21.1 µM (active). Besides, the max response in the assay on KB-3-1 was -13.9%. As for `CC(C)Oc1ccc(C(=O)N[C@H](CNC(=O)CN(C)C)Cc2ccc(-c3cn4cccc([C@H](C)O)c4n3)cc2)cc1Cl`, the Potency with KB-3-1 was 0.332 µM (active).

`CN1CCCN(C(=O)c2cccc(-c3ccc(C=C4C(=O)Nc5ccc(Cl)cc54)o3)c2)CC1`: the Potency was 1.32 µM (active) in the assay with HEK293 and 23.5 µM (active) in the assay with KB-3-1. Take `C=CC(=O)Nc1cc(NC(=O)c2ccc(C)c(NC(=O)c3ccno3)c2)cc(C(F)(F)F)c1`: the call in the assay on HaCat [1] and in the assay on HACAT [2] was inactive. For the same molecule, the max response in the assay with NIH3T3 was -0.953%.

`O=c1c(O)c(-c2ccc(O)c(O)c2)oc2cc(O)ccc12`: the call in the assay with HaCat [1] and with HACAT [2] was inactive. For the molecule `NC(=O)N1CCC(CC(=O)N2CCC([C@H]3c4ncc(Br)cc4CCc4cc(Cl)cc(Br)c43)CC2)CC1`, the figures for the Potency in the assay with HEK293 and with HaCat [1] were 1.32 µM (active) and 10.5 µM (active), respectively. Also, the max response with NIH3T3 is -22.6%.

Turning to `NC(=NCCCCCCN=C(N)N=C(N)Nc1ccc(Cl)cc1)N=C(N)Nc1ccc(Cl)cc1`, the Potency is 13.2 µM (active) in the assay on HEK293 and 8.33 µM (active) in the assay on KB-3-1.

With `O=C(NC1CC1)c1cccc(-c2ccc3c(NC(=O)C4CC4)n[nH]c3c2)c1`, the Potency with KB-3-1 is 4.18 µM (active). On to `CCc1ccc(C(=O)Nc2cc(CN3CCN(C)CC3)cc(C(F)(F)F)c2)cc1C#Cc1cnc2ccnn2c1`, for which the Potency in the assay with HEK293 is 10.5 µM (active); with KB-3-1 it was 8.33 µM (active).
